Laboratory results taken from PubChem BioAssay AID1159580 (chemical genetic matrix, 2015).
Screen size: about 5,500 compounds; about 2,000 (36%) were called active. Roughly 18% stayed inconclusive and do not appear here. Rule as the data show it: active = normalized growth mostly below about 0.91 (no sharp cut-off); inconclusive = no clear call, values can overlap the other calls; inactive = mostly above about 0.92. This is one part of the list.

Assay: chemical genetic growth profiling, strain panel (AID 1159580);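 also: tested at 20 µM; growth read once vehicle control cultures reached saturation at 30 °C; 1 = growth at the plate median or of vehicle wells; lower values mean less growth of the strain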
Settings: S. cerevisiae deletion strains, growth OD

Measured: normalized growth

CNC(=O)N(C)c1nnc(C(C)(C)C)s1
inactive: locus YAL013W, strain DEP1, hits give low values 1.01 | locus YAL021C, strain ccr4, hits give low values 0.935 | locus YAL026C, strain drs2, hits give low values 0.993 | locus YAL030W, strain snc1, hits give low values 1 | locus YBL061C, strain skt5, hits give low values 0.997 | locus YBR009C, strain hhf1, hits give low values 1.01 | locus YBR021W, strain FUR4, hits give low values 1.04 | locus YBR023C, strain chs3, hits give low values 0.994 | locus YBR171W, strain sec66, hits give low values 0.983 | locus YBR229C, strain ROT2, hits give low values 1.01 | locus YBR231C, strain swc5, hits give low values 1.02 | locus YBR279W, strain paf1, hits give low values 0.996 | locus YCL011C, strain gbp2, hits give low values 0.985 | locus YCL016C, strain dcc1, hits give low values 0.979 | locus YCL029C, strain bik1, hits give low values 1.01 | locus YCL069W, strain vba3, hits give low values 0.988 | locus YCR088W, strain abp1, hits give low values 0.988 | locus YDL005C, strain med2, hits give low values 0.982 | locus YDL035C, strain GPR1, hits give low values 1.02 | locus YDL040C, strain nat1, hits give low values 0.99 | locus YDL074C, strain BRE1, hits give low values 1.03 | locus YDL101C, strain DUN1, hits give low values 1.02 | locus YDL134C, strain PPH21, hits give low values 1.01 | locus YDL185W, strain tfp1, hits give low values 0.959 | locus YDL192W, strain arf1, hits give low values 1.01 | locus YDR001C, strain nth1, hits give low values 0.977 | locus YDR069C, strain doa4, hits give low values 0.988 | locus YDR101C, strain arx1, hits give low values 1.01 | locus YDR137W, strain rgp1, hits give low values 0.999 | locus YDR150W, strain NUM1, hits give low values 1.01 | locus YDR159W, strain sac3, hits give low values 1.03 | locus YDR162C, strain NBP2, hits give low values 1.01 | locus YDR195W, strain ref2 0.946 | locus YDR297W, strain sur2, hits give low values 1.02 | locus YDR318W, strain mcm21, hits give low values 1.02 | locus YDR334W, strain swr1, hits give low values 0.982 | locus YDR335W, strain msn5, hits give low values 0.995 | locus YDR388W, hits give low values 1.02 | locus YDR392W, strain spt3, hits give low values 1.02 | locus YDR502C, strain sam2, hits give low values 1.02 | locus YEL003W, strain gim4, hits give low values 0.989 | locus YEL037C, strain rad23, hits give low values 0.981 | locus YEL061C, strain CIN8 (second series), hits give low values 0.98 | locus YEL061C, strain CIN8, hits give low values 1.01 | locus YER015W, strain faa2, hits give low values 0.99 | locus YER016W, strain bim1, hits give low values 0.987 | locus YER110C, hits give low values 1.01 | locus YER111C, strain swi4, hits give low values 1 | locus YER155C, strain BEM2 (second series), hits give low values 1.02 | locus YER155C, strain BEM2, hits give low values 1.01 | locus YER167W, strain BCK2, hits give low values 1.02 | locus YFR010W, strain ubp6, hits give low values 0.969 | locus YGL078C, strain dbp3, hits give low values 1.01 | locus YGL086W, strain mad1, hits give low values 1.01 | locus YGL167C, strain pmr1, hits give low values 0.976 | locus YGL173C, strain kem1, hits give low values 1 | locus YGL227W, strain vid30, hits give low values 1 | locus YGL240W, strain doc1, hits give low values 1.03 | locus YGL248W, strain PDE1, hits give low values 1.01 | locus YGL253W, strain hxk2, hits give low values 0.991 | locus YGR078C, strain PAC10, hits give low values 1.02 | locus YGR135W, strain pre9, hits give low values 1.02 | locus YGR229C, strain SMI1, hits give low values 1.04 | locus YGR252W, strain gcn5, hits give low values 1.05 | locus YHR013C, strain ard1, hits give low values 0.972 | locus YHR027C, strain rpn1, hits give low values 0.993 | locus YHR030C, strain SLT2, hits give low values 1.01 | locus YHR079C, strain IRE1 (second series), hits give low values 1.03 | locus YHR094C, strain hxt1, hits give low values 1.01 | locus YHR129C, strain ARP1, hits give low values 0.998 | locus YHR142W, strain chs7, hits give low values 0.979 | locus YHR200W, strain rpn10, hits give low values 1.02 | locus YIL066C, strain RNR3, hits give low values 1.02 | locus YIL073C, strain SPO22, hits give low values 1.07 | locus YIL125W, strain kgd1, hits give low values 1.02 | locus YIR030C, strain dcg1, hits give low values 1.02 | locus YJL092W, strain hpr5, hits give low values 0.976 | locus YJL095W, strain BCK1 (second series), hits give low values 0.993 | locus YJL095W, strain BCK1, hits give low values 1.01 | locus YJL115W, strain asf1, hits give low values 0.973 | locus YJL129C, strain trk1, hits give low values 0.999 | locus YJL134W, strain LCB3, hits give low values 1.02 | locus YJL154C, strain vps35, hits give low values 0.976 | locus YJL164C, strain tpk1, hits give low values 0.998 | locus YJL166W, strain qcr8, hits give low values 1.02 | locus YJL168C, strain set2, hits give low values 1.02 | locus YJL187C, strain SWE1 (second series), hits give low values 1.01 | locus YJR043C, strain POL32, hits give low values 1.03
